Shown are actives, neighbours in structure and some others; about 1.7% of the full set was active somewhere.
RecA splice inh – inhibitors of M. tuberculosis RecA intein splicing; P9WHJ3; cell-free RecA intein splicing, fluorescence; inhibition, % (test concentration not listed); 0.75% of 290,000 active; in the data active = inhibition above about 30%;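 also: 0% = vehicle wells and 100% = reference inhibitor control wells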
SARS 3CLpro inh – SARS-CoV 3CLpro protease inhibition. inhibition, % at 6 µM. P0C6X7. recombinant SARS-CoV 3CLpro, quenched FRET peptide cleavage. AID 1706. 0.14% of 290,000 active; in the data active = inhibition above about 12%
SSB-PriA inh – K. pneumoniae PriA-SSBct interaction inhibition; 0.6% of 430,000 active; inhibition, % at 33 µM; AID 1272365; AlphaScreen SSBct-PriA binding, biotinylated peptide; in the data active = inhibition mostly above about 37%, no sharp cut-off; inactive = mostly below about 20%;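 also: plate controls were negative control peptide for no effect and reference peptide for full effect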
DUSP3 inh – blocks human VHR1 dual specificity phosphatase; P51452; recombinant VHR phosphatase, pNPP absorbance; inhibition, % at 13.3 µM; 0.52% of 290,000 active; in the data active = inhibition above about 50%
CCHF vOTU inh-1 – CCHFV vOTU protease inhibition; 0.55% of 370,000 active; AID 651958; inhibition, % at 11.5 µM; Pep-AMC fluorescence; also: 0% = vehicle wells with enzyme and 100% = no enzyme wells
GFP chromo cs – counter-screen GFP chromophore formation inhibition | shares compounds with RecA splice inh | cell-free GFP chromophore formation, fluorescence | EC50, µM | 83% of 2,100 active; call rule not given here
CCHF vOTU inh-2 – CCHFV vOTU protease inhibition, confirmation; AID 686976; 17% of 1,900 active; inhibition, % at 11.5 µM; Recombinant CCHFV vOTU, Pep-AMC fluorescence; shares compounds with CCHF vOTU inh-1
* hit, by the source's call; / = not tested or not shown. Rule as the data show it, unless noted: active = inhibition above about 30%; inactive = the rest.

SMILES | RecA splice inh | SARS 3CLpro inh | SSB-PriA inh | DUSP3 inh | CCHF vOTU inh-1 | GFP chromo cs | CCHF vOTU inh-2
Cc1nnc(N/N=C\c2ccc(-c3ccccc3[N+](=O)[O-])o2)n1N | 50.5* | 3.9 | / | -7.4 | 101.2* | 39.3* | 6.8
Cc1cc(C)nc(N(C#N)CN2C(=O)c3ccccc3S2(=O)=O)n1 | / | -5.7 | -21.1 | 1.5 | 3.7 | / | /
CN(C)c1ccc(C=c2c3ccccc3n3c2cc(-c2ccc(Cl)cc2)[n+]3C)cc1 | / | / | / | / | 46.6* | / | 10.0
CCc1[nH]nc2c1C1(CCOC1C)C(C#N)=C(N)O2 (stereo not drawn) | 2.2 | 1.3 | -9.7 | 29.5 | -17.0 | / | /
O=C1C=C(Nc2ccccc2)c2ccccc2C1=O | 69.6* | 2.2 | 21.1 | 10.6 | 55.0* | 0.85* | 73.0*
O=c1[nH]c(Nc2ccccc2Cl)cc2ccccc12 | 86.0* | / | -9.5 | / | 94.1* | 16.4* | -71.4
NS(=O)(=O)c1ccc(N=Nc2ccc(=O)[nH]c2O)cc1 | 72.6* | -1.4 | 25.0 | 40.5 | 32.4* | 10* | 20.5
COc1ccc(OCC(=O)N2CCOC(c3ccccc3)C2)cc1 (stereo not drawn) | / | / | -1.0 | / | / | / | /
Cc1cc2c(N)cccc2nn1 | 59.9* | -5.4 | 32.6 | 18.2 | 111.1* | / | 2.1
CCCCNc1ccc2nsnc2c1[N+](=O)[O-] | -0.3 | -4.0 | -8.6 | -1.0 | 56.9* | / | -6.1
O=C1C=C(N2CCOCC2)c2ccccc2C1=O | 96.8* | 4.0 | 8.8 | 17.9 | 102.7* | 0.557* | 93.8*
CCOc1ccc(C(=O)NC[C@@H](c2ccco2)N2CCN(c3ccccc3)CC2)cc1 | / | / | -3.0 | / | / | / | /
O=C1Cc2ccccc2C(=O)N1Cc1ccccc1 | 90.4* | 1.0 | 7.8 | 15.8 | 93.0* | 1.87* | 90.6*
O=C(Nc1ccc2c(c1)CCCN2S(=O)(=O)c1cccs1)Oc1ccccc1 | / | / | 11.0 | / | / | / | /
COc1ccc(C)cc1NC(=O)C(=O)NCCSc1ncc(-c2ccccc2)[nH]1 | / | / | 1.0 | / | / | / | /
COc1ccc(C(=O)Nc2ccc(O)c3ccccc23)cc1 | 98.0* | / | 2.1 | / | 30.6* | 0.218* | -8.6
Cc1cc(NC(=O)Cc2cccc3ccccc23)n(-c2nc3c(cnn3-c3ccc(F)cc3)c(=O)[nH]2)n1 | / | / | -14.0 | / | / | / | /
Cc1ccc(NC2=C/C(=N/S(=O)(=O)c3cccs3)c3ccccc3C2=O)cc1 | 31.0* | 0.5 | / | -9.9 | 98.4* | 0.139* | 98.7*
CCCn1c(=NC(=O)c2ccc(Cl)s2)sc2ccccc21 | / | / | -35.0 | / | / | / | /
CCCCNC1=CC(=O)C(=O)c2ccccc21 | 97.2* | 3.6 | -12.5 | 8.5 | 34.7* | 0.981* | 67.7*
CC(=O)N(C1=C(Cl)C(=O)c2ccccc2C1=O)C1CCCCC1 | 92.5* | -0.1 | -3.0 | 5.4 | 100.1* | 1.28* | 98.4*
Cc1ccc(NC(=O)c2c(-c3ccccc3)c3cc(C)ccc3[nH]c2=O)c(C(=O)c2ccccc2)c1 | / | / | -2.0 | / | / | / | /
Cn1c(SCC(=O)NCc2ccccc2)ncc(C(=O)Nc2ccccc2)c1=O | 4.6 | / | -20.5 | / | 6.0 | / | /
COc1cc(Cc2nccc3cc(OC)c(OC)cc23)c(S(=O)(=O)O)cc1OC | 41.9* | -0.7 | -8.4 | 9.5 | 71.1* | >38 | -12.9
COc1ccc(-c2cc(=O)n(CCC#N)[nH]2)cc1 | 96.7* | 1.1 | -1.3 | 1.2 | 62.5* | 2.01* | -27.3
SMILES | RecA splice inh | SARS 3CLpro inh | SSB-PriA inh | DUSP3 inh | CCHF vOTU inh-1 | GFP chromo cs | CCHF vOTU inh-2
Cc1ccc(CNC(=O)CN2CCc3[nH]c4ccc(F)cc4c(=O)c3C2)cc1 | / | / | -8.0 | / | / | / | /
CN(C)S(=O)(=O)N1CCN(c2ccc(F)cc2)CC1 | / | / | -20.0 | / | / | / | /
CCc1ccc(OCC(=O)OCC(=O)NC2CCCC(C)C2C)cc1 (stereo not drawn) | / | / | -13.2 | / | 10.0 | / | /
CCC(C)NC(=O)CN1C(=O)COc2ccc(S(=O)(=O)N3CCOCC3)cc21 (stereo not drawn) | 4.3 | 3.8 | 6.1 | -9.1 | -2.6 | / | /
COc1cc(C(=O)c2nccc3cc(OC)c(OC)cc23)c([N+](=O)[O-])cc1OC | 95.3* | 0.3 | 10.9 | -10.4 | 103.1* | 0.389* | 72.3*
COc1ccc(Br)c(C(=O)NCC2CCN(c3ncccc3C#N)CC2)c1 | / | / | -3.0 | / | / | / | /
Cc1ccc(S(=O)(=O)/N=C2\C=C(Nc3cccc(C(=O)O)c3)C(=O)c3ccccc32)c(C)c1 | 82.3* | 7.6 | / | 20.4 | 113.9* | >38 | 112.2*
NS(=O)(=O)c1ccc(Nc2ccccc2)c([N+](=O)[O-])c1 | 3.9 | 1.4 | -8.4 | 31.5 | 3.0 | / | /

Screens as filed in PubChem.
